# PMC5700166
# Tests used:
# Assay in all cases: protein-binding microarray (PBM); PBM: ~300 nM protein, 6 mM HEPES pH 7.8, 80 mM KCl, 0.5 mM EDTA, 0.5 mM EGTA, 6% glycerol, 35 ng/ul poly-dIdC, 1% milk, 1 h, room temperature; Ap Aiptasia and Nv Nematostella (sea anemones) / Co Capsaspora / Aq Amphimedon (sponge) / Dm Drosophila / Hu human; RHD is the Rel homology domain; high values mean tight binding
# Settings in all cases: dsDNA, one strand shown
# GST-Ap-NF-kB RHD = target: T1, GST-Ap-NF-kB RHD (Exaiptasia pallida (Aiptasia), UniProt A0A913YAJ5 2-422)
# T1 sequence: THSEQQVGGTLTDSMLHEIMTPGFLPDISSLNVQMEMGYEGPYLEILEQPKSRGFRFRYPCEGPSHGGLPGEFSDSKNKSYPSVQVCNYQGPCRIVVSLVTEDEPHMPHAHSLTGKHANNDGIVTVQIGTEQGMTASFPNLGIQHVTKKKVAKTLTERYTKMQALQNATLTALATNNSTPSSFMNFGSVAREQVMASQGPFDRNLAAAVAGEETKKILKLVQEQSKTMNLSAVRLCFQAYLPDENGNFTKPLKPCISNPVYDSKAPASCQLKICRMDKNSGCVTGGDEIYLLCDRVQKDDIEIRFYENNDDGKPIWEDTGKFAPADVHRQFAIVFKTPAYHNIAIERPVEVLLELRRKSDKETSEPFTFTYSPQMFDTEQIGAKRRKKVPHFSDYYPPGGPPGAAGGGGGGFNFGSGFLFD
# [1] = target: T2, GST-Nv-NF-kB (Cys allele) (Nematostella vectensis, UniProt E5G601 2-411)
# T2 sequence: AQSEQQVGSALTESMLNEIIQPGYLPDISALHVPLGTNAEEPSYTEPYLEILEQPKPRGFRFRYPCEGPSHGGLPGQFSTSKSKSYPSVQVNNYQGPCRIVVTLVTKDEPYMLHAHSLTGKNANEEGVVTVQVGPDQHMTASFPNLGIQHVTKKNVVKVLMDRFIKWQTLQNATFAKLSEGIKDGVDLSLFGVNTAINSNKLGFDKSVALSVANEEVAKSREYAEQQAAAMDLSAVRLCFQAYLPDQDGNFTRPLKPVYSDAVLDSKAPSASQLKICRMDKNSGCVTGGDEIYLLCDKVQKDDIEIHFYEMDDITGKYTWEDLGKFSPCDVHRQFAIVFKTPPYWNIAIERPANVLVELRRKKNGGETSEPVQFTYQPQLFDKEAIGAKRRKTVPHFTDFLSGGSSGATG
# GST-Co-NF-kB = target: T3, GST-Co-NF-kB (Capsaspora owczarzaki, UniProt F1ARL5 200-546)
# T3 sequence: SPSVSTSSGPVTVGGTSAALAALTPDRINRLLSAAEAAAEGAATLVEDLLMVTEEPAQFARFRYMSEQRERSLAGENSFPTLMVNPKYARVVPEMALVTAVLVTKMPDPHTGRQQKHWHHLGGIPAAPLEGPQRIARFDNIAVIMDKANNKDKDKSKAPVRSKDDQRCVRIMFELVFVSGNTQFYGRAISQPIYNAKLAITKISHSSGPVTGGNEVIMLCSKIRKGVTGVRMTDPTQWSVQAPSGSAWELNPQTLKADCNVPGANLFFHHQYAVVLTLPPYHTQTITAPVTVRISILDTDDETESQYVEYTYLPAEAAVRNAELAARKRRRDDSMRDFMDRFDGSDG
# GST-Dm-Relish = target: T4, GST-Dm-Relish (Drosophila melanogaster, UniProt Q94527 99-473)
# T4 sequence: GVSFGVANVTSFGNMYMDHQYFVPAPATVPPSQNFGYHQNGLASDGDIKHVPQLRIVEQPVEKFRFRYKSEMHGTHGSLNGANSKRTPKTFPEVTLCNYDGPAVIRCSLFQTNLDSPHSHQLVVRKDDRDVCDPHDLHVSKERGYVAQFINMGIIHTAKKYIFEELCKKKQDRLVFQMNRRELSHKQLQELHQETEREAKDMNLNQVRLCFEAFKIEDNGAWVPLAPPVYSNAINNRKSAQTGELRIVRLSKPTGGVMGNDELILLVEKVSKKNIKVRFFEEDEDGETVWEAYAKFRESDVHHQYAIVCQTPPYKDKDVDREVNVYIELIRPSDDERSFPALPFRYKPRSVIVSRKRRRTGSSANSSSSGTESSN
# GST-Aq-NF-kB = target: T5, GST-Aq-NF-kB (Amphimedon queenslandica, UniProt A9Y5G7 2-389)
# T5 sequence: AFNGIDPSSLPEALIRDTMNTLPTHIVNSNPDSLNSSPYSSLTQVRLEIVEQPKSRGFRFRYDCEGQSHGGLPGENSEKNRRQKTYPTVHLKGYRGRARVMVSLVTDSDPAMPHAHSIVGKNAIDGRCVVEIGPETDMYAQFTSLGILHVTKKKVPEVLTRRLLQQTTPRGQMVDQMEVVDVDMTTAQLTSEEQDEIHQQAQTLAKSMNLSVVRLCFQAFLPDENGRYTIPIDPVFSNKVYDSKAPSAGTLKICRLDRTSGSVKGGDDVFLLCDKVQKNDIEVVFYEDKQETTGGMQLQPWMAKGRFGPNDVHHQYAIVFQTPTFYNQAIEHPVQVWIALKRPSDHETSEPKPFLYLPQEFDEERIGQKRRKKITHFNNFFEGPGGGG
Sequence,binding signal (GST-Ap-NF-kB RHD) [z-score],binding signal [1] [z-score],binding signal (GST-Co-NF-kB) [z-score],binding signal (GST-Dm-Relish) [z-score],binding signal (GST-Aq-NF-kB) [z-score]
CCGATTAACATCAAGGGAAACCCTGATGTTAATCGGGTCTTGATTCGCTTGACGCTGCTG,4.71,5.3,2.82,7.64,5.8
CCGATTAACATCAGGACTCTCCCTGATGTTAATCGGGTCTTGATTCGCTTGACGCTGCTG,3.59,5.02,1.1,2.07,7.56
CCGATTAACATCAGACAATTCCCTGATGTTAATCGGGTCTTGATTCGCTTGACGCTGCTG,3.02,5,2.28,1.37,4.77
CCGATTAACATCAGGGGGTACCCTGATGTTAATCGGGTCTTGATTCGCTTGACGCTGCTG,7.79,4.44,4.14,6.71,6.6
CCGATTAACATCACGTATTTCCCTGATGTTAATCGGGTCTTGATTCGCTTGACGCTGCTG,3.32,4.03,3.79,4.26,3.99
CCGATTAACATCAAAAACACCCCTGATGTTAATCGGGTCTTGATTCGCTTGACGCTGCTG,4.85,3.9,3.98,5.77,4.95
CCGATTAACATCAAGTGTTTCCCTGATGTTAATCGGGTCTTGATTCGCTTGACGCTGCTG,2.2,3.22,3.78,4.7,3.79
CCGATTAACATCAGAACATTCCCTGATGTTAATCGGGTCTTGATTCGCTTGACGCTGCTG,2.94,4.14,2.6,1.97,5
CCGATTAACATCAGGCAATTCCCTGATGTTAATCGGGTCTTGATTCGCTTGACGCTGCTG,2.76,5.17,1.58,2.03,6.13
CCGATTAACATCACGGGGTTGCCTGATGTTAATCGGGTCTTGATTCGCTTGACGCTGCTG,1.46,1.02,1.38,2.5,2.2
CCGATTAACATCACCAATTTCCCTGATGTTAATCGGGTCTTGATTCGCTTGACGCTGCTG,3.3,4.17,3.83,1.84,3.17
CCGATTAACATCAGGGGATGACCTGATGTTAATCGGGTCTTGATTCGCTTGACGCTGCTG,3.72,4.14,1.93,6.67,6.55
CCGATTAACATCACGCAATTCCCTGATGTTAATCGGGTCTTGATTCGCTTGACGCTGCTG,2.72,4.1,2.33,1.52,3.43
CCGATTAACATCAACTCCCCCCCTGATGTTAATCGGGTCTTGATTCGCTTGACGCTGCTG,6.64,4.56,7.71,5.06,5.08
CCGATTAACATCAGGCCGTCCCCTGATGTTAATCGGGTCTTGATTCGCTTGACGCTGCTG,4.92,4.47,1.48,5.02,5.74
CCGATTAACATCACCTTCCCCCCTGATGTTAATCGGGTCTTGATTCGCTTGACGCTGCTG,4.15,4.07,7.1,3.79,4.32
CCGATTAACATCAGGCTTTTCCCTGATGTTAATCGGGTCTTGATTCGCTTGACGCTGCTG,2.62,4.54,2.51,2.3,6.49
CCGATTAACATCACCCATCCCCCTGATGTTAATCGGGTCTTGATTCGCTTGACGCTGCTG,4.59,3.91,3.26,2.93,3.73
CCGATTAACATCACCAAAACCCCTGATGTTAATCGGGTCTTGATTCGCTTGACGCTGCTG,4.76,3.55,1.32,6.02,3.55
CCGATTAACATCACGGGACTCCCTGATGTTAATCGGGTCTTGATTCGCTTGACGCTGCTG,5.53,4.06,1.53,8.72,5
CCGATTAACATCACTACTTTCCCTGATGTTAATCGGGTCTTGATTCGCTTGACGCTGCTG,3.07,3.89,3.41,1.63,3.68
CCGATTAACATCAGGGGGTTAGATGATGTTAATCGGGTCTTGATTCGCTTGACGCTGCTG,3.78,2.99,1.94,4.34,3.58
CCGATTAACATCACTGGGAAAACTGATGTTAATCGGGTCTTGATTCGCTTGACGCTGCTG,1.79,2.36,5.25,1.48,1.81
CCGATTAACATCAGGGGGTGATATGATGTTAATCGGGTCTTGATTCGCTTGACGCTGCTG,3.88,3.66,4.73,2.63,4.56
CCGATTAACATCACGAGTTTCCCTGATGTTAATCGGGTCTTGATTCGCTTGACGCTGCTG,3.04,4.31,3.63,1.16,3.88
CCGATTAACATCAAAACAGTCCCTGATGTTAATCGGGTCTTGATTCGCTTGACGCTGCTG,4.53,5.79,1.26,3.28,6.16
CCGATTAACATCAGGGAGATACCTGATGTTAATCGGGTCTTGATTCGCTTGACGCTGCTG,4,4.81,1.64,4.25,7.69
CCGATTAACATCAGGTTTTCCCATGATGTTAATCGGGTCTTGATTCGCTTGACGCTGCTG,3.58,3.91,4.33,5.47,4.82
